The campaign covered roughly 200,000 compounds. About 4,500 (2.2%) were called active. About 12% were inconclusive and are not listed. The full list was thinned out, with actives kept by preference. Values without a mark were called inactive. Calls come from the whole dose curve; as a rule, active = well fitted inhibition curve with a large enough effect; inconclusive = small, poorly fitted or top-dose-only effect, or effect the other way; inactive = flat fitted curve, though single readings scatter.
Potency is the fitted concentration of half-maximal effect.

The target in the assay is Cruzipain (Trypanosoma cruzi) (UniProt P25779). In words: qHTS Assay for Promiscuous and Specific Inhibitors of Cruzain (without detergent).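 For max response, negative = inhibition: plate controls were enzyme without inhibitor for no effect and buffer without enzyme for full effect.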 Note: nearly all actives have a fitted effect of over 40% in size. The settings on record: purified cruzain, Z-FR-AMC fluorescence, no detergent. A digest of the protocol: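 Purified cruzain at 1.5 nM, pre-incubated 15 min with compound at room temperature in 100 mM sodium acetate pH 5.5, 5 mM DTT, 0.00005% Triton X-100. Reaction started with 2 uM Z-FR-AMC; AMC fluorescence increase over 60 s gives rate.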
Chain of Cruzipain (Trypanosoma cruzi) (P25779 123-467 limits assumed): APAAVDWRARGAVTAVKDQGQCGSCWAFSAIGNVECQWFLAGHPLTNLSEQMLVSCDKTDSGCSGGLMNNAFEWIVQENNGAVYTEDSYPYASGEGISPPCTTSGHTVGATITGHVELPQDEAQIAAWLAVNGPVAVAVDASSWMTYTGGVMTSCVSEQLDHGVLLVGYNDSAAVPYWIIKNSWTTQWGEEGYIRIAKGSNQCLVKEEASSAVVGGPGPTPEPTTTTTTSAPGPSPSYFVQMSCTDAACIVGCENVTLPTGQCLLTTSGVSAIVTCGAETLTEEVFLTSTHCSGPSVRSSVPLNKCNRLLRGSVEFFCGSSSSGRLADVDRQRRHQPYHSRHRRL
(Quantitative high-throughput screening tests each substance at several concentrations.)
Regarding `CCSc1nnc2c(n1)OC(c1ccc(OCC(=O)O)cc1)Nc1ccccc1-2` (configuration not stated), the max response, negative = inhibition is -6.38%. Regarding `Cc1ccc2nc(COc3ccccc3NC(=O)Nc3ccc(F)c(Cl)c3)cc(=O)n2c1`, the max response, negative = inhibition was 4.26%. As to `COc1ccc(-n2c(SCC(N)=O)nc3c(oc4ccccc43)c2=O)cc1`, the max response, negative = inhibition was -4.62%. As for `Cc1ccc2nc(COc3cccc(NC(=O)c4cccc(Cl)c4)c3)cc(=O)n2c1`, the max response, negative = inhibition was -16.6%.

For the compound `CCCCCN1CC(O)=C(c2nc(-c3ccc(Cl)cc3)cs2)C1=N`, the Potency is 5.01 µM (active). In the case of `CCOC(=O)CSc1nnc(NC(=O)c2cccc(S(=O)(=O)N3CCCCC3)c2)s1`, the Potency is 20 µM (active).

As to `CCc1ccc(Oc2coc3cc(OC(=O)c4cc5ccccc5oc4=O)ccc3c2=O)cc1`, the Potency was 3.98 µM (active).

Consider `COc1ccc(C)cc1Nc1nc2ccccc2c2nnc(C)n12`, for which the max response, negative = inhibition is -0.388%. With `COc1ccc(-c2nnc(SC(=O)N3c4ccccc4Sc4ccccc43)o2)cc1`, the Potency is 31.6 µM (active). As for `Cc1cc(=O)[nH]c(SCC(=O)N2c3ccccc3CC2C)n1` (configuration not stated), the max response, negative = inhibition was -2.54%. As to `COc1cc(C(CC(=O)NCCC(C)C)N2Cc3ccccc3C2=O)cc(OC)c1OC` (configuration not stated), the max response, negative = inhibition was 2.58%. Consider `CCc1nn(CC(=O)NCC(C)c2ccccc2)c(=O)c2cc3occc3n12` (configuration not stated), for which the max response, negative = inhibition was -11.2%.

Take `c1ccc2cc3c(NCCN4CCOCC4)ccnc3cc2c1`: the Potency was 25.1 µM (active). Consider `CCOC(=O)c1oc2ccc(S(=O)(=O)n3nc(-c4ccccc4OC)cc3N)cc2c1C`, for which the max response, negative = inhibition was -16.2%. Same read-out and setting: the value for `CC(C)CN(C(=O)c1cccc(S(=O)(=O)N2CCCCC2)c1)C1CCS(=O)(=O)C1` (configuration not stated) was 5.95%. The same measure, in the same setting: the value for `CCn1cc(CCC(=O)NCc2ccc(F)cc2)c2ccccc21` was -13.6%; that for `O=C(NC(c1ccccc1)c1ccccc1)N1CCN(CCO)CC1` was -2.87%.

Turning to `O=C(CCn1c(=S)[nH]c2ccccc2c1=O)NCCCN1CCCC1=O`, the max response, negative = inhibition was 7.76%. For `Cc1cc(-c2csc(N)n2)c(C)n1-c1ccccc1`, the Potency is 25.1 µM (active).

Turning to `CC(=O)N1CCCc2cc(S(=O)(=O)N3CCC(C(=O)NC4CCCCC4)CC3)ccc21`, the max response, negative = inhibition was 8.72%. For `CCOC(=O)Cn1c(N)c(C(=O)OC)sc1=S`, the max response, negative = inhibition is -4.92%. For `CC(=O)c1ccc(NC(=O)CSc2nnc(NC(=O)Nc3ccccc3)s2)cc1`, the max response, negative = inhibition was 10.4%. As to `COc1ccc(-c2nc(C)c(CCNC(=O)c3ccc(C(F)(F)F)cc3)s2)cc1OC`, the max response, negative = inhibition is 17.5%. In the case of `Cc1cccc(-n2c(SCC(N)=O)nc3c(oc4ccccc43)c2=O)c1`, the max response, negative = inhibition is -3.27%. With `O=C(CSc1oc(-c2ccco2)nc1S(=O)(=O)c1ccc(Cl)cc1)c1ccccc1`, the max response, negative = inhibition is 10.2%. Still for that read-out and setting: the result for `COCCNC(=O)COc1ccccc1C` reads -9.1%. As to `COC(=O)c1ccc(CSc2nc3ccccc3c(=O)n2-c2cccc(OC)c2)o1`, the Potency is 25.1 µM (active). As for `CCS(=O)(=O)N1Cc2ccccc2CC1C(=O)Nc1nc2ccc(F)cc2s1` (configuration not stated), the Potency is 12.6 µM (active). As for `COc1ccc(-c2cc(NCc3ccc(F)cc3)n3cnnc3n2)cc1`, the max response, negative = inhibition is 6.65%. Same read-out and setting: the value for `COc1ccc(NC(=O)CSc2nc3ncccc3[nH]2)c(OC)c1` was -7.09%. Turning to `Cc1ccc(Cn2cc(CCC(=O)NCc3ccc(OC(C)C)cc3)c3ccccc32)cc1`, the max response, negative = inhibition was 6.72%. Take `COc1cccc(NC(=O)c2ccc(Cn3cc([N+](=O)[O-])cn3)o2)c1`: the max response, negative = inhibition was 3.2%. Consider `COc1ccccc1C(=O)OCc1cc(=O)n2nc(-c3cccs3)sc2n1`, for which the max response, negative = inhibition was -3.73%.

As for `CN1CCN(C(CNC(=O)c2ccccc2F)c2ccc3c(c2)OCO3)CC1` (configuration not stated), the max response, negative = inhibition was 7.63%. The same measure, in the same setting: the result for `Cc1ccc(NC(=O)C2CCCN2S(=O)(=O)c2cccc3cccnc23)c(C)c1` (configuration not stated) reads -5.43%; that for `CCc1nn(CCCC(=O)NCc2ccccc2OC)c(=O)c2cc3occc3n12`, -6.49%.

For `Cc1ccc(N2C(=O)C3C(c4ccccc4)(C2=O)C3(c2ccccc2)c2ccccc2)cc1` (configuration not stated), the Potency is 25.1 µM (active). As to `Cc1ccc2nc(COc3cccc(NC(=O)c4ccccc4Cl)c3)cc(=O)n2c1`, the max response, negative = inhibition was -3.57%.

As for `Cc1ccc(CCC(=O)Nc2ncc(Cc3cc(Cl)ccc3Cl)s2)o1`, the Potency was 25.1 µM (active).

For the compound `CCOc1ccc(CNC(=O)CCC(=O)N2CCSc3ccccc32)cc1`, the max response, negative = inhibition is 1.55%. On the same count and under the same terms, the result for `Cc1ccc(C)c(NC(=O)C(OC(=O)c2ccc(C)s2)c2ccccc2)c1` (configuration not stated) reads 12.2%. Turning to `Cc1nn(CC(=O)O)c(=O)c2cc3cc(F)ccc3n12`, the max response, negative = inhibition was -12.5%. As to `Cc1ccc(S(=O)(=O)N(CC(=O)Nc2ccc(Cl)cc2Cl)c2ccccc2C)cc1`, the max response, negative = inhibition was -29.7%. `CCOc1ccccc1C1CC(c2cccc(NS(C)(=O)=O)c2)=NN1C(=O)c1ccccc1` (configuration not stated): the max response, negative = inhibition was 4.98%. The same measure, in the same setting: the result for `CC(=O)c1cccc(NC(=O)CSc2nc3c(c(=O)[nH]2)CCC3)c1` reads -3.06%. In the case of `CC(C)CC(NS(=O)(=O)c1ccc2c(c1)oc(=O)n2C)C(=O)NCc1ccccc1Cl` (configuration not stated), the max response, negative = inhibition was -14%. Turning to `O=C(Nc1cccc(Cl)c1)c1csnn1`, the max response, negative = inhibition is -5.33%. Same read-out and setting: the value for `Cc1ccc(-n2ncc3c(N4CCC(C(N)=O)CC4)ncnc32)cc1` was 17.2%. On to `COc1ccc(C2C(=O)N(C3CCCCCC3)CC(=O)N2CCc2ccc(Cl)cc2)cc1OC` (configuration not stated), for which the max response, negative = inhibition was 10.9%. Consider `O=C1OCCN1C(=O)[C@H]1[C@H](c2ccc(Cl)cc2)C(c2cccc(Cl)c2)=NN1c1ccc(Br)cc1`, for which the Potency is 8.91 µM (active). In the case of `COc1ccc(C)cc1NC(=O)C(Sc1ccccc1)c1ccccc1` (configuration not stated), the max response, negative = inhibition is -12.8%. For `CC(=O)Nc1c(C)nn(-c2ccccc2)c1N1CCC(C(=O)Nc2cc(Cl)ccc2C)CC1`, the max response, negative = inhibition was -5.38%.

In the case of `OC(COc1ccc2c(c1)CCC2)CN1CCN(c2cccc(Cl)c2)CC1` (configuration not stated), the max response, negative = inhibition is 1.52%.

For the compound `C=C(C)COc1ccc(-c2n[nH]c(C)c2-c2ccccc2)c(O)c1`, the max response, negative = inhibition was -10.5%. On the same count and under the same terms, the result for `Cc1onc(-c2ccc(F)cc2F)c1C(=O)Nc1cccc(C(F)(F)F)c1` reads -6.18%. With `O=C(CCCN1C(=O)/C(=C/c2ccco2)SC1=S)Nc1ccccc1`, the max response, negative = inhibition was -9.58%.

With `CC(C)Nc1nnc(SCC(=O)c2c[nH]c3ccccc23)s1`, the max response, negative = inhibition is -13.7%. In the case of `c1ccc(CSc2nnc(-c3ccco3)n2Cc2ccccc2)cc1`, the max response, negative = inhibition is -8.71%. `COc1ccc2ncc3c(-c4ccc(C)c(C)c4)nn(CC(=O)NC4CCCC4)c3c2c1`: the max response, negative = inhibition was 1.87%.

Regarding `CN(Cc1ccccc1)C(=O)c1cc2c(=O)n(C)c3ccccc3c2s1`, the max response, negative = inhibition was 3.44%. Consider `Cc1ccc(OCC(=O)N/N=C\c2ccco2)c(C)c1`, for which the max response, negative = inhibition is 4.92%.

Regarding `Fc1ccc(CN2CCc3nc(Nc4ccccc4)ncc3C2)cc1F`, the max response, negative = inhibition is -18.7%. Take `COc1ccc(OCC(=O)OCC(=O)Nc2ccc(S(=O)(=O)N3CCCCC3)cc2)cc1`: the max response, negative = inhibition is 6.2%. As to `Cc1ccc(S(=O)(=O)NCCC(=O)Nc2ccc(C)c(Cl)c2)cc1C`, the max response, negative = inhibition was -0.389%. `N#CC1=C(SCc2ccc(C#N)cc2)N=C(N)C(c2nc(-c3ccccc3)cs2)C12CCCCC2` (configuration not stated): the Potency was 10 µM (active). Regarding `O=C(ON=C1CCN(S(=O)(=O)c2ccccc2)CC1)c1ccc(Cl)cc1`, the max response, negative = inhibition was 20.4%. On to `Cc1cc(C)cc(NC(=O)CSc2nc3nccnc3c(=O)n2CCc2c[nH]c3ccccc23)c1`, for which the max response, negative = inhibition was -2.15%. Still for that read-out and setting: the result for `O=c1cc2nc(-c3ccccc3)nc(SCCOc3ccc(Cl)cc3)n2[nH]1` reads 8.61%. Consider `CCOc1ccc(-c2cc3c(=O)n(CC(=O)NCc4ccc(OC)cc4)ccn3n2)cc1`, for which the max response, negative = inhibition is 4.06%. Still for that read-out and setting: the value for `CCN(c1ccc(Cl)cc1)S(=O)(=O)c1nnc(NC(=O)c2ccco2)s1` was 3.14%. Same read-out and setting: the value for `Cc1ccc(C)c(OCC(=O)Nc2sc3c(c2C#N)CCCC3)c1C` was -0.311%; that for `CCCCCN1CC(O)=C(c2ccccc2)C1=N` was -0.607%; that for `Cc1cn(C)c(CC(=O)NCc2ccccc2)c1C(=O)O` was -3.27%. On the same count and under the same terms, the value for `Cn1cc(/C=C/c2nc3ccccc3c(=O)n2-c2ccccc2)c2ccccc21` was 10.3%. For `Cc1ccc2oc(=O)c3cnn(CC(=O)N4CCN(c5cccc(Cl)c5)CC4)c3c2c1`, the max response, negative = inhibition was -11.7%. `Cc1ccc(Nc2nc(-c3sc(NC(=O)c4ccccc4)nc3C)cs2)cc1`: the Potency was 31.6 µM (active). Regarding `COc1cccc(CNCCSc2nnnn2C)c1OCc1ccccc1Cl`, the max response, negative = inhibition is 2.75%.

In the case of `O=C1N/C(=C/c2cccn2-c2ccccc2)C(=O)N1c1cccc(Cl)c1`, the Potency is 10 µM (active). On to `CC(C(=O)Nc1ccc(Cl)cc1Cl)N1CC=C(c2ccccc2)CC1` (configuration not stated), for which the max response, negative = inhibition is 3.73%. The same measure, in the same setting: the value for `Cc1ccccc1-c1nc(SCC(=O)N(C)c2ccccc2)c2c(=O)n(C)c(=O)n(C)c2n1` was 8.08%; that for `Cc1nc(-c2ccccc2)sc1C(=O)/C=C/c1ccccc1` was 3.75%; that for `COc1ccc(CCNc2nc(-c3ccc(Cl)cc3)cc(C(F)(F)F)n2)cc1OC` was -3.01%.

Take `S=c1nccc(-c2cc(Cl)sc2Cl)[nH]1`: the Potency was 12.6 µM (active). Regarding `COCCOC(=O)C1=C(C)N=c2s/c(=C\c3cccs3)c(=O)n2C1c1cccs1` (configuration not stated), the max response, negative = inhibition is 14.7%. The same measure, in the same setting: the value for `c1ccc(COc2nsnc2N2CCOCC2)cc1` was -3.44%. As to `O=C(c1ccc(Br)cc1)N(Cc1cccs1)c1ccc(F)cc1`, the max response, negative = inhibition was 11.6%. On the same count and under the same terms, the value for `CCCCN1C(=O)c2[nH]nc(-c3ccccc3O)c2C1c1cccc(OCc2ccccc2)c1` (configuration not stated) was -70.8%.

Values taken from PubChem BioAssay AID1476 (National Center for Advancing Translational Sciences (NCATS), 2009).
